PubChem BioAssay (NCI)
About 83,000 compounds went through this panel and 20% of them were active in at least one assay; those are over-represented in the sample as a whole.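 Cell lines were cultured in 96-well plates, exposed to a single compound concentration, and assessed for percent growth 48 hours later.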 Active and inactive are the calls of the source. How the source made its calls: active means growth percent below 10; inactive means the rest.

Columns and labels:
Assay in all cases: NCI-60 one-dose screen, 48 h (100 = growth as untreated, 0 = no growth, -100 = all killed)
Conditions in all cases: 10 µM unless noted
DU-145 prostate = system: DU-145 prostate
K-562 leukemia = system: K-562 leukemia
MALME-3M melanoma = system: MALME-3M melanoma
MDA-MB-231 breast = system: MDA-MB-231 breast
RXF 393 renal = system: RXF 393 renal
SF-268 CNS = system: SF-268 CNS
SF-295 CNS = system: SF-295 CNS
SF-539 CNS = system: SF-539 CNS
UACC-257 melanoma = system: UACC-257 melanoma
M14 melanoma = system: M14 melanoma
HCT-15 colon = system: HCT-15 colon
HT29 colon = system: HT29 colon
SNB-75 CNS = system: SNB-75 CNS
SNB-19 CNS = system: SNB-19 CNS
U251 CNS = system: U251 CNS
PC-3 prostate = system: PC-3 prostate
SK-MEL-5 melanoma = system: SK-MEL-5 melanoma
UACC-62 melanoma = system: UACC-62 melanoma
LOX IMVI melanoma = system: LOX IMVI melanoma
SK-MEL-28 melanoma = system: SK-MEL-28 melanoma

Measured: growth

COc1cc(OCc2cccc(-c3ccc(C(O)c4nccs4)cc3)c2C)cc(OC)c1C=O (stereo not given)
inactive: DU-145 prostate 53.6% | K-562 leukemia 18% | MDA-MB-231 breast 54.5% | RXF 393 renal 59.5% | SF-268 CNS 65% | SF-295 CNS 35.1% | SF-539 CNS 69.4% | UACC-257 melanoma 13.3% | M14 melanoma 32% | HCT-15 colon 32.3% | HT29 colon 48.7% | SNB-75 CNS 69.6% | SNB-19 CNS 70.4% | U251 CNS 60.6% | PC-3 prostate 52.2% | LOX IMVI melanoma 48.8% | SK-MEL-28 melanoma 57.3%
active: MALME-3M melanoma 7.88% | SK-MEL-5 melanoma -78.1% | UACC-62 melanoma -4.45%

Cc1ccccc1-n1nnc(C(=O)Nc2nc(-c3ccccc3)c(-c3ccccc3)s2)c1C
inactive: DU-145 prostate 87.6% [50 µM] | K-562 leukemia 53.5% [50 µM] | MALME-3M melanoma 80% [50 µM] | MDA-MB-231 breast 85.3% [50 µM] | RXF 393 renal 69% [50 µM] | SF-268 CNS 69.6% [50 µM] | SF-295 CNS 80.6% [50 µM] | SF-539 CNS 77.1% [50 µM] | UACC-257 melanoma 61.5% [50 µM] | M14 melanoma 78.7% [50 µM] | HCT-15 colon 67.3% [50 µM] | HT29 colon 78.7% [50 µM] | SNB-19 CNS 49.5% [50 µM] | U251 CNS 76.6% [50 µM] | PC-3 prostate 63.2% [50 µM] | SK-MEL-5 melanoma 80.5% [50 µM] | UACC-62 melanoma 69.9% [50 µM] | LOX IMVI melanoma 80.7% [50 µM] | SK-MEL-28 melanoma 87.2% [50 µM]
active: SNB-75 CNS 5.92% [50 µM]

O=c1c2c(=NCCN3CCCC3)cc3c(=O)n(CCCN4CCOCC4)c(=O)c4ccc(c(O)n1CCCN1CCOCC1)c2c4-3
active: DU-145 prostate 2.23% | K-562 leukemia 3.73% | MALME-3M melanoma -70.7% | MDA-MB-231 breast -24.5% | RXF 393 renal -66.3% | SF-268 CNS -26.8% | SF-295 CNS 1.07% | SF-539 CNS -53.9% | UACC-257 melanoma -14.3% | M14 melanoma -73.4% | HCT-15 colon -11.8% | HT29 colon -16.9% | SNB-75 CNS -88.8% | SNB-19 CNS 1.06% | U251 CNS 5.11% | PC-3 prostate -20.8% | SK-MEL-5 melanoma -14.9% | UACC-62 melanoma -49.7% | LOX IMVI melanoma -6.84% | SK-MEL-28 melanoma -32.9%

O=C1Nc2ccc(Cl)cc2/C1=N/N=C(c1ccccc1)c1ccccc1
inactive: DU-145 prostate 103% | K-562 leukemia 93.3% | MALME-3M melanoma 87.9% | MDA-MB-231 breast 75.6% | RXF 393 renal 109% | SF-268 CNS 97.8% | SF-295 CNS 92.6% | SF-539 CNS 97% | UACC-257 melanoma 98.5% | M14 melanoma 102% | HCT-15 colon 87.2% | HT29 colon 98.3% | SNB-75 CNS 74.5% | SNB-19 CNS 62.7% | U251 CNS 94.5% | PC-3 prostate 86.2% | SK-MEL-5 melanoma 99% | UACC-62 melanoma 84.6% | LOX IMVI melanoma 87.5% | SK-MEL-28 melanoma 117%

O=c1onc(-c2ccccc2)c2ccccc12
inactive: DU-145 prostate 113% | K-562 leukemia 105% | MALME-3M melanoma 121% | MDA-MB-231 breast 97% | RXF 393 renal 90.5% | SF-268 CNS 113% | SF-295 CNS 101% | SF-539 CNS 122% | UACC-257 melanoma 120% | M14 melanoma 118% | HCT-15 colon 115% | HT29 colon 109% | SNB-75 CNS 109% | SNB-19 CNS 104% | U251 CNS 98.7% | PC-3 prostate 102% | SK-MEL-5 melanoma 103% | UACC-62 melanoma 103% | LOX IMVI melanoma 97.5% | SK-MEL-28 melanoma 103%

CCCCCCCC/C=C\CCCCCCCCOc1cccc(CC(=O)NCC[N+]2(C)CCCCC2)c1
active: RXF 393 renal -2.16%
inactive: DU-145 prostate 84.5% | K-562 leukemia 46.2% | MALME-3M melanoma 79.1% | MDA-MB-231 breast 71.2% | SF-268 CNS 61.6% | SF-295 CNS 87.5% | SF-539 CNS 99.1% | UACC-257 melanoma 98.5% | M14 melanoma 84.4% | HCT-15 colon 102% | HT29 colon 27% | SNB-75 CNS 50.7% | SNB-19 CNS 56.7% | U251 CNS 51.6% | PC-3 prostate 22.1% | SK-MEL-5 melanoma 89.4% | UACC-62 melanoma 70.1% | LOX IMVI melanoma 74.5% | SK-MEL-28 melanoma 98.7%

COc1cc(CNCCN2C(=O)c3ccc4c5c(ccc(c35)C2=O)C(=O)N(CCNCc2cc(OC)c(OC)c(OC)c2)C4=O)cc(OC)c1OC
active: DU-145 prostate -56.8% | K-562 leukemia -4.93% | MALME-3M melanoma -50.5% | MDA-MB-231 breast -83.9% | RXF 393 renal -94.9% | SF-268 CNS -46.8% | SF-295 CNS -68% | SF-539 CNS -84% | UACC-257 melanoma -70.9% | M14 melanoma -96.9% | HCT-15 colon -66.2% | HT29 colon -52.3% | SNB-75 CNS -98% | SNB-19 CNS -79.8% | U251 CNS -68.1% | PC-3 prostate -73.1% | SK-MEL-5 melanoma -87.7% | UACC-62 melanoma -92.4% | LOX IMVI melanoma -99% | SK-MEL-28 melanoma -89.3%

CCN(CC)c1ccc(/C=C(\C#N)c2cc3ccccc3[nH]2)cc1
inactive: DU-145 prostate 74.1% | K-562 leukemia 14.2% | MALME-3M melanoma 71.7% | MDA-MB-231 breast 48.6% | RXF 393 renal 94% | SF-268 CNS 71.8% | SF-295 CNS 46.9% | SF-539 CNS 58.3% | UACC-257 melanoma 81.5% | M14 melanoma 29.6% | HCT-15 colon 29.7% | HT29 colon 13.7% | SNB-75 CNS 55.2% | SNB-19 CNS 72.9% | U251 CNS 41.7% | PC-3 prostate 77% | SK-MEL-5 melanoma 52.1% | UACC-62 melanoma 64% | LOX IMVI melanoma 29.7% | SK-MEL-28 melanoma 67.1%

NS(=O)(=O)c1ccc(C(=O)N/N=C(\CS(=O)(=O)c2ccccc2)c2cc3cc(Br)ccc3o2)cc1
inactive: DU-145 prostate 101% | K-562 leukemia 106% | MALME-3M melanoma 90.5% | MDA-MB-231 breast 73.7% | RXF 393 renal 74.7% | SF-268 CNS 73.3% | SF-295 CNS 101% | SF-539 CNS 80.6% | UACC-257 melanoma 94.8% | M14 melanoma 111% | HCT-15 colon 99.5% | HT29 colon 97.4% | SNB-75 CNS 56.1% | SNB-19 CNS 69.9% | U251 CNS 96.1% | PC-3 prostate 94.4% | SK-MEL-5 melanoma 85.6% | UACC-62 melanoma 82% | LOX IMVI melanoma 94.7% | SK-MEL-28 melanoma 98.4%

CCN1CCN(c2ccc(Nc3ncc4ccc5ncn(C(C)C)c5c4n3)nc2)CC1
inactive: U251 CNS 14.1%
active: DU-145 prostate -22.7% | K-562 leukemia 9.12% | MALME-3M melanoma -34% | MDA-MB-231 breast 0.653% | RXF 393 renal -85.4% | SF-268 CNS -34.2% | SF-295 CNS -17.8% | SF-539 CNS -75.8% | UACC-257 melanoma 0.866% | M14 melanoma -23.8% | HCT-15 colon -0.238% | HT29 colon 5.37% | SNB-75 CNS -66% | SNB-19 CNS 9.26% | PC-3 prostate 7.15% | SK-MEL-5 melanoma -8.75% | UACC-62 melanoma -17% | LOX IMVI melanoma -33.3% | SK-MEL-28 melanoma -13.7%

O=[N+]([O-])c1ccc2nc(N/N=C/c3ccc(O)cc3)sc2c1
inactive: DU-145 prostate 60.1% | K-562 leukemia 31.6% | MALME-3M melanoma 65% | MDA-MB-231 breast 82.9% | RXF 393 renal 103% | SF-268 CNS 64.1% | SF-295 CNS 86.7% | SF-539 CNS 49.5% | UACC-257 melanoma 66.6% | M14 melanoma 83% | HCT-15 colon 53.4% | HT29 colon 78% | SNB-75 CNS 73.7% | SNB-19 CNS 77.9% | U251 CNS 45.9% | PC-3 prostate 38.4% | SK-MEL-5 melanoma 58.1% | UACC-62 melanoma 81.7% | LOX IMVI melanoma 49.7% | SK-MEL-28 melanoma 89%

COc1ccc(C2SC(C)C(=O)N2CCc2cccs2)cc1OC (stereo not given)
inactive: DU-145 prostate 93.3% | K-562 leukemia 62.3% | MALME-3M melanoma 119% | MDA-MB-231 breast 73.2% | RXF 393 renal 86.1% | SF-268 CNS 89.2% | SF-295 CNS 75.5% | SF-539 CNS 94.1% | UACC-257 melanoma 75.7% | M14 melanoma 121% | HCT-15 colon 87.8% | HT29 colon 91.6% | SNB-75 CNS 69.1% | SNB-19 CNS 86.9% | U251 CNS 83.2% | PC-3 prostate 65.7% | SK-MEL-5 melanoma 49.4% | UACC-62 melanoma 73.5% | LOX IMVI melanoma 81.9% | SK-MEL-28 melanoma 108%

CN1CCc2cccc3c2C1Cc1ccc(O)c(O)c1-3 (stereo not given)
inactive: DU-145 prostate 96.3% | K-562 leukemia 64.3% | MALME-3M melanoma 83.1% | MDA-MB-231 breast 65.7% | RXF 393 renal 91.1% | SF-268 CNS 87.6% | SF-295 CNS 97.8% | SF-539 CNS 84.2% | UACC-257 melanoma 103% | M14 melanoma 76.1% | HCT-15 colon 70.7% | HT29 colon 76.2% | SNB-75 CNS 83.6% | SNB-19 CNS 111% | U251 CNS 99.9% | PC-3 prostate 65.6% | SK-MEL-5 melanoma 97.5% | UACC-62 melanoma 105% | LOX IMVI melanoma 67.8% | SK-MEL-28 melanoma 115%

COc1cc(/C=C2\C(=O)Nc3ccccc32)cc(OC)c1O
inactive: DU-145 prostate 92.5% | MALME-3M melanoma 118% | MDA-MB-231 breast 63.1% | RXF 393 renal 71.3% | SF-268 CNS 78.3% | SF-295 CNS 60.6% | SF-539 CNS 68.8% | UACC-257 melanoma 62.6% | M14 melanoma 53.6% | HCT-15 colon 61.6% | HT29 colon 75.7% | SNB-75 CNS 23.1% | SNB-19 CNS 83.7% | U251 CNS 47% | PC-3 prostate 51.2% | SK-MEL-5 melanoma 45.7% | UACC-62 melanoma 72.1% | LOX IMVI melanoma 36.5% | SK-MEL-28 melanoma 90.3%
active: K-562 leukemia 7.58%

COc1ccccc1CNCCCCCCCCCCCCN1C(=O)c2ccc3c4c(ccc(c24)C1=O)C(=O)N(CCCCCCCCCCCCNCc1ccccc1OC)C3=O
inactive: DU-145 prostate 51.2% | K-562 leukemia 35.2% | MALME-3M melanoma 97.6% | MDA-MB-231 breast 64.1% | SF-268 CNS 69.4% | SF-295 CNS 49.4% | UACC-257 melanoma 113% | M14 melanoma 80.2% | HCT-15 colon 77.7% | HT29 colon 53.4% | SNB-19 CNS 58.1% | PC-3 prostate 27.7% | SK-MEL-5 melanoma 78.4% | UACC-62 melanoma 105% | LOX IMVI melanoma 56.4% | SK-MEL-28 melanoma 81.1%
active: RXF 393 renal -69.6% | SF-539 CNS 1.92% | SNB-75 CNS -13.3% | U251 CNS -28.6%
